Measured values as given in PubChem BioAssay (Tox21).
Inconclusive results are not listed. Entries that show only a call come without a potency. Active and inactive are the calls of the source. Unless noted, calls come from the whole dose curve; as a rule, active = well fitted curve in the direction sought with a large enough effect in the repeat runs; inconclusive = weak or mixed curves; inactive = no such curve, though single readings can be large; an effect the other way counts as inactive or inconclusive.

What was measured:
[1] = qHTS assay for small molecule agonists of the p53 signaling pathway - cell viability (AID 651633; calls by dose curve;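 note: p53RE-bla HCT reporter cells with a stable beta-lactamase p53 reporter; nearly all actives have a fitted effect of over 30% in size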)
Method in brief: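 Viability counter-read: CellTiter-Glo luminescence (30 min, room temperature) in the same p53RE-bla plates. These plates had been exposed to compounds for 16 h at 37 C.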

[2] = qHTS assay to test for compound auto fluorescence at 590 nm (red) in HepG2 cells (AID 720674)
Method in brief: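 Red autofluorescence (Ex/Em 540/590 nm, Rose Bengal sodium equivalents) was measured in HepG2 cells, 2,000 per well in MEM plus 10% FBS, plated overnight at 37 C. Readings were taken 1 hr after adding 23 nL compound or DMSO, at 37 C and 5% CO2.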

[3] = qHTS assay to test for compound auto fluorescence at 535 nm (green) in HepG2 cells (AID 720675)
[4] = qHTS assay to test for compound auto fluorescence at 590 nm (red) in HEK293 cells (AID 720679)
Method in brief: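 Red channel, Ex/Em 540/590nm; signal expressed as equivalency to Rose Bengal sodium. HEK293, 2,000 cells/well, 10% dialyzed FBS; 23 nL compound pinned after 4-5 hr attachment; overnight 37C/5% CO2 before reading.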

[5] = qHTS assay to test for compound auto fluorescence at 535 nm (green) in HEK293 cells (AID 720680)
[6] = qHTS assay to test for compound auto fluorescence at 460 nm (blue) in HEK293 cell free culture (AID 720681)
Method in brief: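 Blue fluorescence (Ex 405/Em 460 nm, triamterene-equivalent) was read immediately after pin transfer of compound or DMSO into medium (DMEM, 10% FBS) without cells.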

[7] = qHTS assay to test for compound auto fluorescence at 590 nm (red) in HEK293 cell free culture (AID 720683)
Method in brief: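 Red-channel autofluorescence of compounds in culture medium (DMEM, 10% FBS), no cells, measured at 540/590 nm. Rose Bengal sodium is the reference fluorophore for equivalence.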

[8] = qHTS assay to test for compound auto fluorescence at 590 nm (red) in HepG2 cell free culture (AID 720684)
Method in brief: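 No cells present: MEM + 10% FBS only. Compound pinned in, red label read (540/590 nm). Activity = fluorescence equivalent to Rose Bengal sodium.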

[9] = qHTS assay to test for compound auto fluorescence at 460 nm (blue) in HepG2 cell free culture (AID 720685)
Method in brief: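 Cell-free plates of MEM plus 10% FBS received 23 nL compound or DMSO vehicle; blue-channel (405/460 nm) intensity scored against triamterene as reference fluorophore.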

[10] = qHTS assay to test for compound auto fluorescence at 535 nm (green) in HepG2 cell free culture (AID 720686)
[11] = qHTS assay to test for compound auto fluorescence at 460 nm (blue) in HepG2 cells (AID 720687)
Method in brief: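 Blue-channel autofluorescence (Ex/Em 405/460 nm, triamterene-equivalent) was measured after 1 hr compound exposure at 37 C, 5% CO2. Cells were HepG2, plated overnight at 37 C in MEM plus 10% FBS.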

[12] = qHTS assay for small molecule disruptors of the mitochondrial membrane potential - cell viability (AID 720634; calls by dose curve;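 note: human HepG2 liver cancer cells; nearly all actives have a fitted effect of over 20% in size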)
Method in brief: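 ATP-based luminescent viability readout (CellTiter-Glo, 30 min, room temperature) in HepG2 cells multiplexed with the m-MPI membrane potential dye; compound exposure lasted 1 hr at 37 C.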

[13] = qHTS assay to test for compound auto fluorescence at 535 nm (green) in HEK293 cell free culture (AID 720682)
Method in brief: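 Intrinsic compound fluorescence is measured in culture medium containing 10% FBS, with excitation at 485 nm and detection at 535 nm, referenced to fluorescein.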

[14] = qHTS assay for small molecules that induce genotoxicity in human embryonic kidney cells expressing luciferase-tagged ATAD5 - cell viability (AID 651634; calls by dose curve; note: nearly all actives have a fitted effect of over 25% in size)
Method in brief: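 After 15.5 hr incubation with compound at 37C, 5% CO2, HEK293T ATAD5-luciferase cells received CellTiter-Fluor reagent; fluorescence intensity was quantified following 30 min at 37C.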

[15] = qHTS assay for small molecule disruptors of the mitochondrial membrane potential (AID 720635); note: potency is the fitted concentration of half-maximal effect
Method in brief: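 Mitochondrial membrane potential tracked with Mito-MPS dye, red aggregates (ex 540/em 590 nm) against green monomers (ex 490/em 535 nm). Compound treatment 1 hr at 37C, dye 30 min in HepG2.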

[16] = qHTS assay to test for compound auto fluorescence at 460 nm (blue) in HEK293 cells (AID 720678)
Method in brief: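 Blue read-out at excitation 405 nm and emission 460 nm follows overnight compound exposure of HEK293 cells at 37C in 5% CO2. Activity is given as auto fluorescence equivalency to triamterene.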

[17] = target: Glucocorticoid receptor (Homo sapiens) (UniProt P04150); assay: qHTS assay to identify small molecule agonists of the glucocorticoid receptor (GR) signaling pathway (AID 720691; active = well fitted activation curve with a large enough effect in the signal ratio in the repeat runs, not every such curve was filed as active; the % refers to the signal ratio); details: GR-bla HeLa, beta-lactamase reporter ratio, 18 h; activation: at 62.4 µM (top of the series)
Method in brief: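 Cells: GR-bla HeLa, endogenous GR with stably integrated GRE-beta-lactamase reporter. Treatment 18 h, 37 C, compounds delivered in DMSO. Detection via LiveBLAzer B/G FRET substrate, 2 h RT, fluorescence intensity.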

[18] = target: Glucocorticoid receptor (Homo sapiens) (UniProt P04150); assay: qHTS assay to identify small molecule antagonists of the glucocorticoid receptor (GR) signaling pathway (AID 720692; active = well fitted inhibition curve with a large enough effect in the signal ratio in the repeat runs, not every such curve was filed as active; the % refers to the signal ratio)
Method in brief: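 Quantitative HTS in antagonist format: HeLa cells expressing endogenous GR and a stably integrated GRE-bla reporter, stimulated with 5 nM dexamethasone (final) alongside test compounds for 18 h.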

Glucocorticoid receptor (Homo sapiens), sequence (P04150 whole entry, looked up): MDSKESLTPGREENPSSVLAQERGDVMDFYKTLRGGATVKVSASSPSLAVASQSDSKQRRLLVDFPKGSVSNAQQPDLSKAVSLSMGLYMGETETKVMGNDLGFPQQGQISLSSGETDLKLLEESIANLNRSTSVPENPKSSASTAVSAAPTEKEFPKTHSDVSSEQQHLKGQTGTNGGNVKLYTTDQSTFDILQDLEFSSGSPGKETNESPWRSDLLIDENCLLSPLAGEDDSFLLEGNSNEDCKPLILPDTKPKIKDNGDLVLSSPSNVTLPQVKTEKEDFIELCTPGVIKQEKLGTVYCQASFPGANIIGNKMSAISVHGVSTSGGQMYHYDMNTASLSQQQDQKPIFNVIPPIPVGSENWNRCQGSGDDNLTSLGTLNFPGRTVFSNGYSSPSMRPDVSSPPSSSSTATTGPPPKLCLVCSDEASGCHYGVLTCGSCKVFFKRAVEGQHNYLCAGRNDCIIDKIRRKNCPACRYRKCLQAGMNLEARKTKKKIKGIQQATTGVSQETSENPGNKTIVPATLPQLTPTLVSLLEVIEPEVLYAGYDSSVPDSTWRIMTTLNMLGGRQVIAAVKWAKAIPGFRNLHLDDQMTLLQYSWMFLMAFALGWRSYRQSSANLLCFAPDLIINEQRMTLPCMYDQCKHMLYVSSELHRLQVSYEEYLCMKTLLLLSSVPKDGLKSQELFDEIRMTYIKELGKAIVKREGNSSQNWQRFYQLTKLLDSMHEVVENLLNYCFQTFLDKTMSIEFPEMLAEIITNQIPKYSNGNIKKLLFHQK

SMILES	Potency [1]	outcome [2]	Potency [3]	outcome [4]	outcome [5]	Potency [6]	outcome [7]	outcome [8]	Potency [9]	Potency [10]	Potency [11]	Potency [12]	outcome [13]	Potency [14]	Potency [15]	Potency [16]	Potency [17]	Potency [18]
CSSC	inactive	inactive	inactive	inactive	inactive	inactive	inactive	inactive	inactive	inactive	inactive	–	–	–	–	–	–	–
[C-]1=CC=CC1.[Cl][Zr+2][Cl].c1cc[cH-]c1	inactive	–	inactive	inactive	inactive	–	inactive	inactive	–	inactive	–	inactive	inactive	–	–	–	–	–
CC(=O)[O-].CC(=O)[O-].O.O.[Zn+2]	inactive	–	inactive	inactive	inactive	inactive	inactive	inactive	inactive	inactive	inactive	–	inactive	inactive	–	–	–	–
CN(C)c1ccc(N)cc1	inactive	inactive	inactive	–	inactive	inactive	inactive	inactive	inactive	inactive	inactive	–	–	inactive	8.42 µM (active)	inactive	–	–
CC(C)[C@@H](Nc1ccc(C(F)(F)F)cc1Cl)C(=O)OC(C#N)c1cccc(Oc2ccccc2)c1 (some centres not stated)	inactive	–	inactive	inactive	inactive	inactive	inactive	inactive	inactive	inactive	inactive	–	inactive	inactive	26.3 µM (active)	inactive	–	–
CCNc1nc(NC(C)C(C)C)nc(SC)n1 (configuration not stated)	–	inactive	inactive	inactive	inactive	inactive	inactive	inactive	inactive	inactive	inactive	inactive	inactive	inactive	7.7 µM (active)	inactive	inactive	inactive
COC(=O)c1cc(Oc2ccc(Cl)cc2Cl)ccc1[N+](=O)[O-]	inactive	inactive	inactive	inactive	inactive	inactive	inactive	inactive	inactive	inactive	inactive	–	inactive	inactive	–	inactive	inactive	inactive
Cc1c([N+](=O)[O-])cc2c(c1[N+](=O)[O-])C(C)(C)CC2(C)C	inactive	–	inactive	–	inactive	inactive	inactive	inactive	inactive	inactive	inactive	–	inactive	inactive	30.6 µM (active)	inactive	inactive	inactive
Oc1cc(Cl)cc(Cl)c1	inactive	–	inactive	inactive	inactive	inactive	inactive	inactive	inactive	inactive	inactive	–	inactive	–	9.79 µM (active)	inactive	inactive	inactive
